Data from PubChem BioAssay AID504466 (National Center for Advancing Translational Sciences (NCATS), 2011).
Among all 330,000 compounds or so, about 4,200 (1.3%) were called active. Another 6% or so got no clear call; they are omitted. Shown is part of a subset that was picked to be rich in actives. Entries that show only a call come without a potency. Unmarked numbers belong to inactive results. The call rests on the fitted dose curve; in most records, active means well fitted activation curve with a large enough effect; inconclusive means small, poorly fitted or top-dose-only effect; inactive means no such curve, though single readings can be large or run the other way.

Experiment: qHTS screen for small molecules that induce genotoxicity in human embryonic kidney (HEK293T) cells expressing luciferase-tagged ELG1; further: nearly all actives have a fitted effect of over 60% in size
Details: HEK293T ELG1-luciferase reporter, luminescence, 16 h; series mostly up to 46 µM
Procedure, shortened: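 ELG1-luciferase HEK293T cells, 2,000/well; compound pinned in; 16 hr, 37 °C, 5% CO2; ONE-Glo, 30 min RT; luminescence on CCD imager.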
Potency means the concentration at half of the fitted maximal effect.

Row | SMILES | Potency | activity change, positive = activation
1 | COc1ccc(-c2c(C#Cc3ccsc3)c3cc(-c4ccc(CN5CCOCC5)cc4)ccc3n2C)cc1 | inactive | –
2 | CC(Sc1ncnc2c1cnn2-c1ccccc1)C(=O)Nc1ccc(N2CCOCC2)cc1 (stereo not drawn) | inactive | –
3 | CC1(C)CC[C@@]2(C(=O)O)C(C1)C1=CCC3[C@@]4(C)CC[C@H](O)C(C)(C)C4CC[C@@]3(C)[C@]1(C)C[C@H]2O (stereo partly drawn) | inactive | –
4 | Cn1nnnc1SCC(=O)Nc1cccc(S(=O)(=O)N2CCCCC2)c1 | inactive | –
5 | Cc1ccc(-n2c(C)cc(C(=O)CSc3nnc4ccccn34)c2C)cc1 | 5.17 µM (active) | –
6 | CCCC(=O)N(CCN1CCOCC1)c1nc2ccc(OCC)cc2s1 | – | 0.969% [at 9.26 µM]
7 | CCCOc1ccccc1-c1nc(SCCC(=O)O)n[nH]1 | inactive | –
8 | O=C(CNC(=O)c1ccc(F)cc1)c1ccccc1 | 8.2 µM (active) | –
9 | CCC(CO)Oc1cc(NC(=O)c2cccc3ccccc23)c2ncn(C(C)C)c2c1 (stereo not drawn) | inactive | –
10 | CCc1nc(Nc2ccc(NC(C)=O)cc2)c2oc3ccccc3c2n1 | inactive | –
11 | Cc1cccc(NC(=O)Nc2cccc(Oc3c(F)c(F)c(F)c(F)c3F)c2)c1 | inactive | –
12 | Cc1ccc(-c2noc(CSc3nnc(-c4ccncc4)n3-c3ccc(F)cc3)n2)cc1 | inactive | –
13 | Cc1ccsc1C(=O)NNC(=O)COc1ccc(Br)cc1 | inactive | –
14 | CC(C)CC1(C)NC(=O)N(CC(=O)Nc2ccc3c(c2)OCCO3)C1=O (stereo not drawn) | inactive | –
15 | CCOC(=O)C1=CN(Cc2ccc(Br)cc2)S(=O)(=O)NC1C (stereo not drawn) | inactive | –
16 | COc1ccccc1OCC(=O)OCc1cc(-c2ccco2)on1 | inactive | –
17 | C[C@@H]1CN([C@H](C)CO)C(=O)c2cc(NC(=O)NC3CCCCC3)ccc2O[C@H]1CN(C)S(C)(=O)=O | inactive | –
18 | CC(=O)c1sc(NC(=O)C2=NN(c3ccccc3)C(=O)CC2)nc1C | inactive | –
19 | Cn1c(SCC(=O)c2ccccc2)ncc(C(=O)Nc2ccc(F)cc2)c1=O | inactive | –
20 | O=C(CN1C(=O)c2cccc3cccc1c23)Nc1ccccc1 | inactive | –
21 | Cc1nc2cc(-c3ccc(F)cc3)nn2c(N2CCOCC2)c1C | inactive | –
22 | Nc1c(-c2ccc(F)cc2)cnc2ncnn12 | inactive | –
23 | Cc1ccc(Cl)cc1NC(=O)c1ccccn1 | inactive | –
24 | COc1cc(/C=N\Nc2ccc([N+](=O)[O-])cn2)ccc1OCC(=O)O | inactive | –
25 | COc1ccc2nc(NC(=O)c3ccc(Br)s3)sc2c1 | 2.82 µM (active) | –

Row | SMILES | Potency | activity change, positive = activation
26 | CCCCCCSc1ccc([C@@H]2[C@H]3C(=O)N(CC)C(=O)[C@H]3[C@]3(C(=O)OC)CCCCN23)cc1 | inactive | –
27 | Cc1ccc(NC(=O)c2ccc(Cl)nc2)cc1S(=O)(=O)N1CCOCC1 | inactive | –
28 | CCC(=O)c1ccc(OCC(=O)OCC(=O)N2CCc3ccccc3C2)cc1 | inactive | –
29 | Cc1ccc(N2CCN(/N=C/c3cccs3)CC2)cc1 | inactive | –
30 | CCOC(=O)CCCCCC(=O)Nc1ccc2c(c1)CC(=O)N([C@@H](C)CO)C[C@H](C)[C@@H](CN(C)Cc1ccccc1)O2 | inactive | –
31 | O=C(N[C@H]1C/C=C\C(c2cccc(F)c2)N(Cc2ccccc2)C(=O)C1)OCC1c2ccccc2-c2ccccc21 (stereo partly drawn) | inactive | –
32 | CC(=O)Nc1cccc(-c2cnc3ccccc3n2)c1 | 10.3 µM (active) | –
33 | CCOC(=O)c1cnc(SCc2nc(N)nc(Nc3ccc(OC)cc3)n2)nc1N | inactive | –
34 | O=C(Cn1cnc2c(OCc3ccccc3)ncnc21)NCCCn1ccnc1 | inactive | –
35 | COc1ccc(-c2nc3cc(C)ccn3c2NC2CCCCC2)cc1SC1CCCCC1 | inactive | –
36 | COc1ccc(C(=O)CC(=O)c2ccc(C)cc2)c(O)c1 | inactive | –
37 | CCN(CC(=O)NC(C)C)C(=O)c1cc(S(=O)(=O)N2CCCCC2)ccc1N1CCCCC1 | inactive | –
38 | CC(CNC(=O)Cn1cnc2c(OCc3ccccc3)ncnc21)c1ccccc1 (stereo not drawn) | inactive | –
39 | CCOc1cccc(/C=C/c2ccc3ccccc3n2)c1OC(C)=O | 0.366 µM (active) | –
40 | Cc1ccc(-c2csc(NC(=O)Cn3[nH]c(=O)c4ccccc4c3=O)n2)cc1 | inactive | –
41 | O=C(Nc1ccc2oc(-c3ccc4ccccc4c3)nc2c1)c1cccs1 | 2.91 µM (active) | –
42 | CCCCCOC(=O)NCCOC(=O)Nc1ccc(C(=O)OCC)cc1 | inactive | –
43 | COC(=O)C1C(=O)c2c([nH]c(C(=O)OCCSC)c2C)CC1C (stereo not drawn) | 16.4 µM (active) | –
44 | COc1ccc(S(=O)(=O)N2CCCCCC2)cc1NC(=O)Cc1ccc(OC)c(OC)c1 | inactive | –
45 | COc1cccc(C(=O)Nc2nnc(S(=O)(=O)N(C)c3ccccc3)s2)c1 | inactive | –
46 | COc1ccc(C(=O)C(C)OC(=O)c2cccc(S(=O)(=O)Nc3c(C)n(C)n(-c4ccccc4)c3=O)c2)cc1 (stereo not drawn) | inactive | –
47 | CNC[C@H]1Oc2c(NC(=O)C3CCCCC3)cccc2C(=O)N([C@H](C)CO)C[C@@H]1C | inactive | –
48 | CC(=O)Nc1ccc(NC(=O)COC(=O)C2CCC(C(C)(C)C)CC2)cc1 (stereo not drawn) | inactive | –
49 | O=C(c1cnn(-c2ccc(Cl)cc2)c1)c1ccccc1O | 7.3 µM (active) | –
50 | Cc1cnc(C(=O)OCC(=O)N2CCc3ccccc32)cn1 | inactive | –

Row | SMILES | Potency | activity change, positive = activation
51 | CN(CC(=O)Nc1ccc(OC(F)F)cc1)S(=O)(=O)/C=C/c1ccccc1 | inactive | –
52 | COc1ccc(C2=NN(c3nc4ccccc4s3)C(=O)C2)cc1 | inactive | –
53 | Cc1cc(N)n2nc(-c3ccc(C(C)(C)C)cc3)cc2n1 | 0.411 µM (active) | –
54 | CC1Sc2ccc(C(=O)NCc3ccccc3Cl)cc2NC1=O (stereo not drawn) | inactive | –
55 | CC(C)C(=O)Nc1ccc2oc(=O)ccc2c1 | inactive | –
56 | Nc1ncc(-c2cc3ccccc3oc2=O)s1 | 2.59 µM (active) | –
57 | O=C(c1noc2c1CCCC2)N1CCc2ccccc2C1 | 20.6 µM (active) | –
58 | CN(CC(=O)Nc1ccc(C(N)=O)cc1)S(=O)(=O)c1ccc2c(c1)OCCO2 | inactive | –
59 | COc1cc(/C=N/Nc2nn3cnnc3c3ccccc23)cc(OC)c1OC | inactive | –
60 | CCCSc1nc2sc3c(c2c(=O)n1-c1ccc(OC)cc1)CCN(C)C3 | inactive | –
61 | CCc1ccc(-c2cc(C(=O)NCc3ccco3)c3ccccc3n2)s1 | inactive | –
62 | Cc1ccoc1C(=O)Nc1cccc(Oc2ccccc2)c1 | 9.2 µM (active) | –
63 | Cc1cccc(NC(=O)Nc2ccc(OCc3ccccc3)cc2)n1 | inactive | –
64 | Cc1ccnc(NC(=O)CCNS(=O)(=O)c2ccc(C)c(C)c2)c1 | 1.64 µM (active) | –
65 | CC(C)(C)OC(=O)C[C@@H]1C/C=C\C[C@@H](CC(=O)N(CCO)Cc2ccccc2)C(=O)N[C@H](Cc2ccccc2)COC1=O | inactive | –
66 | O=C(OCC(=O)N1CCCC1)c1ccco1 | inactive | –
67 | O=C(CSCc1ccccc1)N1CCc2ccccc21 | 2.59 µM (active) | –
68 | CC(=O)C(CC(=O)N1CCCC1)C(=O)Nc1ccc(Cl)cc1 (stereo not drawn) | inactive | –
69 | COc1ccc(C(=O)Cc2cnn(-c3ccccc3)c2)c(O)c1 | 18.4 µM (active) | –
70 | O=C(Nc1nnc(-c2ccccc2)o1)c1cccc(S(=O)(=O)N2CCOCC2)c1 | inactive | –
71 | COc1cc(/C=C/C(=O)OCC(=O)c2ccccc2)cc(OC)c1OC | inactive | –
72 | O=C(COC(=O)c1cccnc1Cl)Nc1ccc(S(=O)(=O)N2CCOCC2)cc1 | inactive | –
73 | C=CCN(C(=O)Nc1ccc2c(c1)nc(C)n2C)c1ccccc1 | inactive | –
74 | Oc1ccc(/C=N/Nc2nc(-c3ccccc3F)nc3ccccc23)c(O)c1 | inactive | –
75 | COc1ccc(-c2cc(=O)c3c(O)cc(O[C@@H]4O[C@H](CO[C@@H]5O[C@@H](C)[C@H](O)[C@@H](O)[C@H]5O)[C@@H](O)[C@H](O)[C@H]4O)cc3o2)cc1O | inactive | –

Row | SMILES | Potency | activity change, positive = activation
76 | COc1ccc(/C=N/Nc2ccccc2C(=O)O)cc1 | 1.3 µM (active) | –
77 | O=C(CN1CCN(c2ccccn2)CC1)N1CCc2ccccc21 | inactive | –
78 | O=C(CCNC(=O)c1ccccc1Cl)NCc1ccco1 | inactive | –
79 | CC(=O)Nc1ccc(S(=O)(=O)NCCC(=O)N2CCN(c3ccccc3Cl)CC2)cc1 | inactive | –
80 | CCOC(=O)C1CCN(CC(=O)Nc2ccc(OC)c(S(=O)(=O)N3CCCCC3)c2)CC1 | inactive | –
81 | COc1cccc(-c2nnc(SCCOc3ccc4c(C)cc(=O)oc4c3)o2)c1 | inactive | –
82 | C/C(=N\NC(=O)c1ccccc1F)c1ccccn1 | 3.66 µM (active) | –
83 | COc1ccc(-c2nnc(SCc3cccnc3)o2)cc1 | inactive | –
84 | CC(Sc1ccccc1F)C(=O)Nc1cccc(S(=O)(=O)N2CCOCC2)c1 (stereo not drawn) | inactive | –
85 | O=C(Nc1ccccc1N1CCN(c2ccccc2)CC1)c1cccc(F)c1 | inactive | –
86 | Nc1ncnc2c1ncn2[C@@H]1O[C@H](CNCc2cccn2-c2nccs2)[C@@H](O)[C@H]1O | inactive | –
87 | Cc1c(NC(=O)CN(C)CC(=O)Nc2ccc(F)c(F)c2F)c(=O)n(-c2ccccc2)n1C | inactive | –
88 | CC(C)(C)C(=O)Nc1ccc(-c2cn3cccnc3n2)cc1 | 18.3 µM (active) | –
89 | Cc1cc(C(=O)COC(=O)C2CC2)c(C)n1-c1ccc(F)cc1 | 2.59 µM (active) | –
90 | O=C(CSCc1cccs1)N1CCCC1 | 16.4 µM (active) | –
91 | COc1ccc(NS(=O)(=O)c2cc(NC(=O)c3ccc(S(=O)(=O)N(C)C)cc3)ccc2N2CCOCC2)cc1 | inactive | –
92 | CCN(CC)CCCNC(=O)COc1ccc2oc3c(c2c1)CCCC3 | inactive | –
93 | C#CCOCCOCCOCCNc1nc(N2CCN(C(=O)[C@H](CO)n3cc([C@@H](N)C(C)C)nn3)CC2)nc(N2CCN(C(=O)[C@H](CCC(=O)O)n3cc([C@@H](N)[C@H](C)CC)nn3)CC2)n1 | inactive | –
94 | COc1ccc(Nc2nc(NCc3ccco3)nc(N/N=C/c3ccccc3Cl)n2)cc1 | inactive | –
95 | CC(=O)c1cccc(OCC(=O)OCC(=O)Nc2cc(S(=O)(=O)N3CCCCC3)ccc2C)c1 | inactive | –
96 | CC(=O)c1ccc(S(=O)(=O)N2CCN(C(=O)/C=C/c3ccc4ccccc4n3)CC2)cc1 | inactive | –
97 | Cc1occc1C(=O)Nc1cccc(Cn2cccn2)c1 | inactive | –
98 | Cc1nn(C)cc1/C=N/NC(=O)c1sc2ccccc2c1Cl | inactive | –
